Measurements as given in ChEMBL document CHEMBL1961873, “Compounds: GSK PKIS; Assays: Nanosyn kinase panel” (2012).

Columns and labels:
[1] = target: Serine/threonine-protein kinase MARK2 (Homo sapiens) (UniProt Q7KZI7); conditions: at 1 µM
[2] = target: PAS domain-containing serine/threonine-protein kinase (Homo sapiens) (UniProt Q96RG2); conditions: at 0.1 µM
[3] = target: PAS domain-containing serine/threonine-protein kinase (Homo sapiens) (UniProt Q96RG2); conditions: at 1 µM
[4] = target: Phosphorylase b kinase gamma catalytic chain, skeletal muscle/heart isoform (Homo sapiens) (UniProt Q16816); conditions: at 0.1 µM
Sequence of Phosphorylase b kinase gamma catalytic chain, skeletal muscle/heart isoform (Homo sapiens) (Q16816 whole entry, looked up, canonical isoform): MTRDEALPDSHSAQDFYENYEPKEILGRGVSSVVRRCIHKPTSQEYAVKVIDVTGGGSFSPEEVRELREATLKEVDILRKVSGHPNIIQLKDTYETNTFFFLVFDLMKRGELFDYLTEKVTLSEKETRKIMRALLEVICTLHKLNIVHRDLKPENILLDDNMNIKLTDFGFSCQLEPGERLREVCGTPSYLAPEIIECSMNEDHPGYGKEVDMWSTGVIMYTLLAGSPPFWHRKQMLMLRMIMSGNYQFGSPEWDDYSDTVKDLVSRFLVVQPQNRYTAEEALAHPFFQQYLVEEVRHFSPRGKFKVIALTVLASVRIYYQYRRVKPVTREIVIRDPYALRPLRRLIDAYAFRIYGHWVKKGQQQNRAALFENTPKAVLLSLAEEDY

[5] = target: Phosphorylase b kinase gamma catalytic chain, skeletal muscle/heart isoform (Homo sapiens) (UniProt Q16816); conditions: at 1 µM
[6] = target: T1, Phosphorylase b kinase gamma catalytic chain, liver/testis isoform (Homo sapiens) (UniProt P15735); conditions: at 0.1 µM
T1 sequence (whole entry): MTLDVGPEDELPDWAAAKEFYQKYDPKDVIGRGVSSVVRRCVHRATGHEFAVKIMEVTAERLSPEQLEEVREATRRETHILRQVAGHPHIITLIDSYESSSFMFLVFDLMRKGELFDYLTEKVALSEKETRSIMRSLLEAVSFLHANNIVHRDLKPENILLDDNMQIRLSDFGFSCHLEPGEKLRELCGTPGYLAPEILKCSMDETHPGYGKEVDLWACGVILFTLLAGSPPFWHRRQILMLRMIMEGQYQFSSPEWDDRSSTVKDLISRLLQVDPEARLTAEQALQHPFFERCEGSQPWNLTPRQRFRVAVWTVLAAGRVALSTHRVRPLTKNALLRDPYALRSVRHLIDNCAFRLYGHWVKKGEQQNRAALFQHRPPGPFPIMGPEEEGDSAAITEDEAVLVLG

[7] = target: T1, Phosphorylase b kinase gamma catalytic chain, liver/testis isoform (Homo sapiens); conditions: at 1 µM
[8] = target: Serine/threonine-protein kinase pim-1 (Homo sapiens) (UniProt P11309); conditions: at 0.1 µM
Sequence of Serine/threonine-protein kinase pim-1 (Homo sapiens) (P11309 whole entry, looked up): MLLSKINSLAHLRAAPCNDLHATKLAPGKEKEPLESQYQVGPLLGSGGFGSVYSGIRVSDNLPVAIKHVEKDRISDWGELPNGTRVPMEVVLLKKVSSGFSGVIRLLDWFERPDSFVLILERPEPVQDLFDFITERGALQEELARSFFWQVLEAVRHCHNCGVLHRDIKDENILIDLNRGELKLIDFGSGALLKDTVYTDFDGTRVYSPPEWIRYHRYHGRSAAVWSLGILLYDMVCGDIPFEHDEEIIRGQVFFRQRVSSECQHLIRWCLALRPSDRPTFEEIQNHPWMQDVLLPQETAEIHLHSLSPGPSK

[9] = target: Serine/threonine-protein kinase pim-1 (Homo sapiens) (UniProt P11309); conditions: at 1 µM
[10] = target: Serine/threonine-protein kinase pim-2 (Homo sapiens) (UniProt Q9P1W9); conditions: at 0.1 µM
[11] = target: Serine/threonine-protein kinase pim-2 (Homo sapiens) (UniProt Q9P1W9); conditions: at 1 µM
[12] = target: Serine/threonine-protein kinase pim-3 (Homo sapiens) (UniProt Q86V86); conditions: at 0.1 µM
[13] = target: Serine/threonine-protein kinase pim-3 (Homo sapiens) (UniProt Q86V86); conditions: at 1 µM
[14] = target: T2, MAP kinase-activated protein kinase 5 (Homo sapiens) (UniProt Q8IW41); conditions: at 0.1 µM
T2 sequence (whole entry): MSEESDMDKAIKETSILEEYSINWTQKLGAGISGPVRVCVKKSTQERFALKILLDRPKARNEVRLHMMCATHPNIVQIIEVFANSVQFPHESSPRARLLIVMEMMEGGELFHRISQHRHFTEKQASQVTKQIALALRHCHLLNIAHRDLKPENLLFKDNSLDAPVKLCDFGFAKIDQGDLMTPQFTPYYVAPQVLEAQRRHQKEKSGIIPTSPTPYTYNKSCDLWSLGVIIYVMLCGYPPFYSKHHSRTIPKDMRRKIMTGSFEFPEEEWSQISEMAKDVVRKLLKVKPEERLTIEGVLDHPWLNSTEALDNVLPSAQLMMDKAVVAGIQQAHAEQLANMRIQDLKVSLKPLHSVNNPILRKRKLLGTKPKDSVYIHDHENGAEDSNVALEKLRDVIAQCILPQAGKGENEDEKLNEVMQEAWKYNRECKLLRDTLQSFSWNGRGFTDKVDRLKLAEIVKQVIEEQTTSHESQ

[15] = target: T2, MAP kinase-activated protein kinase 5 (Homo sapiens); conditions: at 1 µM
[16] = target: Serine/threonine-protein kinase SIK1 (Homo sapiens) (UniProt P57059); conditions: at 0.1 µM
Sequence of Serine/threonine-protein kinase SIK1 (Homo sapiens) (P57059 whole entry): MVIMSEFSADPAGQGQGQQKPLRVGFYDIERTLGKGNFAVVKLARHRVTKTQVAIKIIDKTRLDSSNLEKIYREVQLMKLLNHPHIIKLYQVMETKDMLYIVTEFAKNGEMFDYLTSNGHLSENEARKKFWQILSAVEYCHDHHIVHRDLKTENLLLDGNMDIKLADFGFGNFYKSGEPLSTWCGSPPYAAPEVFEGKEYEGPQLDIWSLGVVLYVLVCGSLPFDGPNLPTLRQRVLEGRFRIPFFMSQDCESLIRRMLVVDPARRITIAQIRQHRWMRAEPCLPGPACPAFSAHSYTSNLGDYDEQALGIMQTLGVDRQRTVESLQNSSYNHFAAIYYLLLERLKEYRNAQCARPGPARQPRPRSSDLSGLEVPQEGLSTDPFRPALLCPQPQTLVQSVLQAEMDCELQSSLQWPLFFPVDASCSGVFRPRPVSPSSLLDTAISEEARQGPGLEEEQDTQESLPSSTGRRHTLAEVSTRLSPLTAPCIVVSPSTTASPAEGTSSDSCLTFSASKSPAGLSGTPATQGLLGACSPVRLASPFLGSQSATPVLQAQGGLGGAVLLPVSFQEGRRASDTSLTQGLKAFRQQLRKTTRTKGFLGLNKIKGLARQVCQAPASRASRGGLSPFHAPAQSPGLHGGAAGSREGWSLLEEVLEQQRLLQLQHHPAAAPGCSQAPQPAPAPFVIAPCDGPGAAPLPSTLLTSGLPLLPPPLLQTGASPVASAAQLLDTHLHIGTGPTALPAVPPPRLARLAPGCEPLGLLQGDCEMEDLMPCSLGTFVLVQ

[17] = target: Serine/threonine-protein kinase SIK1 (Homo sapiens) (UniProt P57059); conditions: at 1 µM
[18] = target: Serine/threonine-protein kinase SIK2 (Homo sapiens) (UniProt Q9H0K1); conditions: at 0.1 µM
Sequence of Serine/threonine-protein kinase SIK2 (Homo sapiens) (Q9H0K1 whole entry, looked up): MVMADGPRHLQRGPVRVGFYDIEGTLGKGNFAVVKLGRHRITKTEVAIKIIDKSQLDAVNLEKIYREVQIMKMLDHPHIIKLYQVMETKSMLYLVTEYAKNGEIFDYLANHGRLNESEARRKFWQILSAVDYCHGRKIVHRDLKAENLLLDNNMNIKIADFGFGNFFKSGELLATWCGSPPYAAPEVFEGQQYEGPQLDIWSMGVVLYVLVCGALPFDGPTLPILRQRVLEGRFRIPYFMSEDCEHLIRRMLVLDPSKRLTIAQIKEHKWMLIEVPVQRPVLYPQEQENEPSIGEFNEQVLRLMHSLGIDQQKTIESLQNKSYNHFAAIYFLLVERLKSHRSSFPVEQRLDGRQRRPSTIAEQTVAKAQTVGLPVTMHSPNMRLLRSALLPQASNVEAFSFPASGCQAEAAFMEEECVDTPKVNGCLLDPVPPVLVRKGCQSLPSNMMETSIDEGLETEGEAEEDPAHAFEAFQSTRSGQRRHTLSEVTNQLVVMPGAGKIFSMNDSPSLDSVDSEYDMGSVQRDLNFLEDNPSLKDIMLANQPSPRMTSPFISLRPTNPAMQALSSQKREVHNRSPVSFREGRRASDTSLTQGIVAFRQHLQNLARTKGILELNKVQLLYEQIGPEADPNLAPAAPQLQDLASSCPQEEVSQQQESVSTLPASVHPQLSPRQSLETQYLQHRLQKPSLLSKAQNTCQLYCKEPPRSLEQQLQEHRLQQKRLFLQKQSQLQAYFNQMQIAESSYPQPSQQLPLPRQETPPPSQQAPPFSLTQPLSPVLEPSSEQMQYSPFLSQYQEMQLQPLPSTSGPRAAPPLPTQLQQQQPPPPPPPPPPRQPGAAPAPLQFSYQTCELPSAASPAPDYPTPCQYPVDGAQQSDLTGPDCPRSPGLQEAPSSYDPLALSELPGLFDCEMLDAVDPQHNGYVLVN

[19] = target: Serine/threonine-protein kinase SIK2 (Homo sapiens) (UniProt Q9H0K1); conditions: at 1 µM
[20] = target: T3, Serine/threonine-protein kinase TBK1 (Homo sapiens) (UniProt Q9UHD2); conditions: at 0.1 µM;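 also: values are the mean TBK1 inhibition, taken from the GSK PKIS screening data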
T3 sequence (whole entry): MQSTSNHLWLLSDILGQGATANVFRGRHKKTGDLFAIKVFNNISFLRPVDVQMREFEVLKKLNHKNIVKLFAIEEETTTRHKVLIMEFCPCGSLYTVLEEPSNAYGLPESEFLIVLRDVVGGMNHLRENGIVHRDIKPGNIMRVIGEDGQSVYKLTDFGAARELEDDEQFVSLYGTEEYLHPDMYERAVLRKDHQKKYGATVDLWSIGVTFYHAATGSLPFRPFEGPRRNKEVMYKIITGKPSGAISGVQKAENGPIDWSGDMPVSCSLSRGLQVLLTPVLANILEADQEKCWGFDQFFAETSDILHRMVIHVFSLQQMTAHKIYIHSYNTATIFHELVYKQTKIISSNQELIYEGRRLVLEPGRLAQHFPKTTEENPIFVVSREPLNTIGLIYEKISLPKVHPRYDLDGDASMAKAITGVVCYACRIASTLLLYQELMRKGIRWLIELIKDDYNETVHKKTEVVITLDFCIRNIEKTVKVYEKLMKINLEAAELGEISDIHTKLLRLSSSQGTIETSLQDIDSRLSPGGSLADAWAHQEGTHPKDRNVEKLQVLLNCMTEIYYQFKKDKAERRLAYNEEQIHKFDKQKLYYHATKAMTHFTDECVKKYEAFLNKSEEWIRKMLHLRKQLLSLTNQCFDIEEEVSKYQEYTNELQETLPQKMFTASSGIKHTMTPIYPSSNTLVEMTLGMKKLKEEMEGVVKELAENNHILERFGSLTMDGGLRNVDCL

Sequence of Serine/threonine-protein kinase MARK2 (Homo sapiens) (Q7KZI7 whole entry, the tested form may be a part): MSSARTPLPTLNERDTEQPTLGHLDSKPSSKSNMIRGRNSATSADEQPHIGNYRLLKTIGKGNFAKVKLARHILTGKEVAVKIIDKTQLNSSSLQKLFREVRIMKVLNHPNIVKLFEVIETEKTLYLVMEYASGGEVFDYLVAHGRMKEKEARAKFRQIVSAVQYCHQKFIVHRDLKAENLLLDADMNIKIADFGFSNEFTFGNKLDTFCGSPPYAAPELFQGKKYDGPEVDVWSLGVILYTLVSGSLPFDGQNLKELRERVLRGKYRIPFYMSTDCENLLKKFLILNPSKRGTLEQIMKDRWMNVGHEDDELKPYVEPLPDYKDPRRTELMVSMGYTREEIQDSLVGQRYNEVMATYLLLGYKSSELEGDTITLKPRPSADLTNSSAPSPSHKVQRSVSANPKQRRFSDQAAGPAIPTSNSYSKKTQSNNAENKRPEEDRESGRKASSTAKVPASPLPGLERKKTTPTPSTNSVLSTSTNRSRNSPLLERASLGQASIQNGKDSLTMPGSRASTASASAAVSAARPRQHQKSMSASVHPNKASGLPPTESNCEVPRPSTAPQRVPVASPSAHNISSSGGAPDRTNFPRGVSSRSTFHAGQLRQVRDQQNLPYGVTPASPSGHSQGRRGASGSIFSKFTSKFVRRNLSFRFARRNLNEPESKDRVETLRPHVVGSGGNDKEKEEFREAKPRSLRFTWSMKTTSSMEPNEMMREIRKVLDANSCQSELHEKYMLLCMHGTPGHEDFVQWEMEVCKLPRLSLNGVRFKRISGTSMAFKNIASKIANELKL
Sequence of PAS domain-containing serine/threonine-protein kinase (Homo sapiens) (Q96RG2 whole entry, the tested form may be a part, canonical isoform): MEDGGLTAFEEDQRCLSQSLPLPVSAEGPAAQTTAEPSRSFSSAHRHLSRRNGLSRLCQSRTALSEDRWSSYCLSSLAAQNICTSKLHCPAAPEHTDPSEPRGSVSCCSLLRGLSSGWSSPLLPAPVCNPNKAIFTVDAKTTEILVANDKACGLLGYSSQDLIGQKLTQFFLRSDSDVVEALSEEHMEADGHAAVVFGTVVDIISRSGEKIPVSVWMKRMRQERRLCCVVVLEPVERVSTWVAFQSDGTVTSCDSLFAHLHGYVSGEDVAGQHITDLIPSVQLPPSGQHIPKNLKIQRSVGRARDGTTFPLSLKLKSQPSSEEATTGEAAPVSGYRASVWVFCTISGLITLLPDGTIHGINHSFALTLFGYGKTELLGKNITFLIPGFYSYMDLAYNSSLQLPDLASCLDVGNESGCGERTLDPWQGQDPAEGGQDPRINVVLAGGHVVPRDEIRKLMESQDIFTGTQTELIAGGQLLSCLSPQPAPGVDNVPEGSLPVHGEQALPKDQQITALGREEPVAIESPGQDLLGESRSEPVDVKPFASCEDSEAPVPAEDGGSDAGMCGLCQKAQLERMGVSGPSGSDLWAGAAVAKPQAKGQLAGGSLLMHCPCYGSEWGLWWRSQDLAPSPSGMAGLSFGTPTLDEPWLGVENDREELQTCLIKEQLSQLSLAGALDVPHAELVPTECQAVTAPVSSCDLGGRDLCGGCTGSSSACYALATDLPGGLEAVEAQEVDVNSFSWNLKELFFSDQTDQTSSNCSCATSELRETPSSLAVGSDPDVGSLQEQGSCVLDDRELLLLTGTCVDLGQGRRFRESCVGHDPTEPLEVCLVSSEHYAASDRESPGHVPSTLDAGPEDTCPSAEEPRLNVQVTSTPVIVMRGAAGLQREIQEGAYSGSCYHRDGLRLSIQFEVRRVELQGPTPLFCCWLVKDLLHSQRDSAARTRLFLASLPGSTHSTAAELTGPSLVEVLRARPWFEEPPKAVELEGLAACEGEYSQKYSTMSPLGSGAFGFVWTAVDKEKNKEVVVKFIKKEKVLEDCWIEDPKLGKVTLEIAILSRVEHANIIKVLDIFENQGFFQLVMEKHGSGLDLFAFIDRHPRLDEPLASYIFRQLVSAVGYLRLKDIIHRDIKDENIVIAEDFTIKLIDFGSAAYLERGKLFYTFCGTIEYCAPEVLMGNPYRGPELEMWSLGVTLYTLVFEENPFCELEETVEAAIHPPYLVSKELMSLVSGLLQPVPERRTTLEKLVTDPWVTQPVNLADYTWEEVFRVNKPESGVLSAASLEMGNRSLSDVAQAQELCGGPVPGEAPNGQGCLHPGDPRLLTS

Compound	inhibition [1] [%]	inhibition [2] [%]	inhibition [3] [%]	inhibition [4] [%]	inhibition [5] [%]	inhibition [6] [%]	inhibition [7] [%]	inhibition [8] [%]	inhibition [9] [%]	inhibition [10] [%]	inhibition [11] [%]	inhibition [12] [%]	inhibition [13] [%]	inhibition [14] [%]	inhibition [15] [%]	inhibition [16] [%]	inhibition [17] [%]	inhibition [18] [%]	inhibition [19] [%]	inhibition [20] [%]
CS(=O)(=O)CCNCc1nc(-c2ccc3ncnc(Nc4ccc(OCc5cccc(C(F)(F)F)c5)cc4)c3c2)cs1	1.07	0.16	-0.13	0.25	3.14	2.6	2.29	0.49	-0.28	-0.54	-0.33	-0.43	0.97	1.44	-0.14	4.28	0.42	1.04	2.49	2.22
c1ccc(Cc2nc3ccc(Nc4ncnc5ccccc45)cc3[nH]2)cc1	2.19	0.03	0.27	2.35	4.75	3.39	4.89	0.17	0.7	-0.72	0.02	0.69	3.67	1.42	1.52	3.13	5.43	2.47	7.91	3.57
NS(=O)(=O)c1ccc(-c2cc3ccncc3cc2OCc2ccccc2)cc1	-0.56	-0.27	0.09	3.43	8.39	5.17	5.11	0.14	0.86	-0.34	-1.33	-0.2	1.38	0.82	1.86	4.35	10.3	6.46	4.1	5.88
Cc1ccc(NC(=O)CC2CC2)cc1-c1ccc(C(=O)NCC2CC2)cc1	0.03	-0.28	0.77	3.12	5.93	4.45	4.9	1.51	0.73	-0.33	0.37	0.23	1.25	1.21	1.26	3.64	9.75	5.46	4.87	2.81
O=C1Nc2ccc(-c3cccnc3)cc2C1=Cc1cc(Br)c(O)c(Br)c1	5.11	0.91	1.32	3.37	9.21	4.01	-0.09	6.4	37.6	8.09	46.5	8.54	49	0.52	0.45	6.08	4.86	-1.13	-0.16	3.66
C[C@@H](Oc1cc(-n2cnc3ccc(OC[C@@H](O)CO)cc32)sc1C(N)=O)c1ccccc1Cl	4.76	0.26	1.99	0.98	4.08	-2.13	-1.44	2.14	19.1	-0.13	1.97	2.99	22.2	-0.57	-0.59	-2.64	6.54	4.2	10.6	0.21
FC(F)(F)c1ccc(-c2nn3ncccc3c2-c2ccnc(Nc3ccc4c(c3)OCCO4)n2)cc1	4.45	6.37	10.9	7.07	8.64	0.59	6.97	0.47	1.86	6.45	5.12	6.66	10.2	2.37	5.39	-4.38	0.84	-0.15	0.08	5.62
COc1ccc(-c2nn3ncccc3c2-c2ccnc(Nc3cccc(C(F)(F)F)c3)n2)cc1	1.37	0.84	0.1	3.78	4.58	4.42	4.66	0.05	0.66	0.02	0.24	-0.01	0.75	1.02	1.07	7.99	2.26	4.76	8.4	0.76
CN(c1ccc(NC(=O)Nc2ccc(OC(F)(F)F)cc2)cc1)c1ccnc(Nc2cccc(S(N)(=O)=O)c2)n1	-1.52	0.55	0.28	1.77	9.58	3.6	2.53	0.23	-0.84	0.55	0.39	0.72	-1.83	0.88	-0.8	3.04	7.29	0.98	-0.49	0.04
COc1ccc2ncnc(Nc3ccc(OCc4ccccc4)cc3)c2c1	0.4	-0.03	2.46	4.44	4.51	1.92	2.81	0.17	0.4	-0.18	0.96	0.32	0.59	0.99	1.13	1.08	5.56	3.18	3.43	1.67
NS(=O)(=O)c1cccc(Nc2cc(-c3ccc(F)cc3)n[nH]2)c1	9.04	0.67	2.88	2.8	14.5	4.37	8.84	1.38	1.68	0.15	1.85	2.44	5.79	1.15	2.81	7.9	33.8	11.7	37.9	2.64
NS(=O)(=O)c1ccc(N/N=C2\C(=O)Nc3ccc(Cl)cc32)cc1	6.16	0.76	1.52	0.25	14.3	5.9	8.4	1.22	2.42	-0.27	2.1	0.5	4.86	1.31	3.24	3.88	10.9	3.51	10.6	2.27
